From PubChem BioAssay come the findings set out here.

Entries with a potency or affinity are not part of this list. Unmarked numbers belong to inactive results. The source made the active and inactive calls. The rule behind the calls is not given here.

A short description of assay [1]: A549 cell cytotoxicity, dose response, cytotoxicity control, plate reader, cherry-pick, antagonist series (AID 743412).
For assay [2], the target named is Melanocortin receptor 4 (Homo sapiens) (UniProt P32245). Nature of the assay: blockade of melanocortin 4 receptor signaling – cell-based, plate reader, cherry pick, counter-screen for LGR2 antagonist project, dose response (AID 743444). (In general: A counterscreen serves to expose hits that act by an unwanted route or on another target.)
Assay [3] in a line: toxicity toward HepG2 liver cells – cell-based, plate reader, cherry-pick, antagonist series, cytotoxicity control, dose response (AID 743416).

With `COCC#Cc1ccc2c(c1)O[C@H](CN(C)S(=O)(=O)c1cccc(F)c1)[C@@H](C)CN([C@H](C)CO)S2(=O)=O`, the molecule was called inactive in assay [1] and in assay [2].

Regarding `O=S1(=O)CCOC[C@H](CC2CCCCC2)N1Cc1ccccc1F`, the call in assay [1], in assay [3] and in assay [2] was inactive.

For `Cc1ccc(S(=O)(=O)N2[C@@H](CO)CO[C@H]2CC(=O)OCc2ccccc2)cc1`, the molecule was classed as inactive in assay [1] and in assay [2].

Consider `Cc1ccc(S(=O)(=O)N2CCCc3nc(-c4ccc(F)cc4)ccc32)cc1`, for which the result in assay [1] and in assay [2] was inactive.

As for `O=C(NCc1ccco1)c1cc(NS(=O)(=O)c2cccc([N+](=O)[O-])c2)ccc1O`, the result in assay [1], in assay [3] and in assay [2] was inactive.

For `Cn1cnc(S(=O)(=O)N2C[C@@H](O)COC[C@H]3O[C@H](CC(=O)NC4CCCC4)CC[C@@H]32)c1`, the outcome in assay [1], in assay [3] and in assay [2] was inactive.

Consider `COc1ccc(NC(=O)Nc2ccc3c(c2)CC(=O)N([C@@H](C)CO)C[C@@H](C)[C@H](CN(C)Cc2ccncc2)O3)cc1`, for which the result in assay [1] and in assay [2] was inactive.

Take `O=C(C[C@H]1C=C[C@@H](NC(=O)C2CCC2)[C@H](CO)O1)NCCCN1CCOCC1`: the molecule was called inactive in assay [1], in assay [3] and in assay [2].

Turning to `C[C@@H]1CN([C@@H](C)CO)C(=O)c2cc(NS(C)(=O)=O)ccc2O[C@@H](C)CCCCO[C@@H]1CN(C)Cc1ccc(C(F)(F)F)cc1`, the call in assay [1], in assay [3] and in assay [2] was inactive.

For the molecule `C[C@H]1CCCCO[C@H](CN(C)C(=O)Nc2cccc3ccccc23)[C@@H](C)CN([C@@H](C)CO)C(=O)c2cc(NS(=O)(=O)c3cn(C)cn3)ccc2O1`, the call in assay [1], in assay [3] and in assay [2] was inactive.

In the case of `C[C@H](CO)N1C[C@H](C)[C@H](CN(C)C(=O)Nc2ccc3c(c2)OCO3)OCCCC[C@H](C)Oc2ccc(NC(=O)NC3CCCCC3)cc2C1=O`, the call in assay [1], in assay [3] and in assay [2] was inactive.

Consider `C[C@H](CO)N1C[C@H](C)[C@H](CN(C)C(=O)Nc2ccc(F)cc2)OCCCC[C@H](C)Oc2ccc(NC(=O)NC3CCCCC3)cc2C1=O`, for which the result in assay [1], in assay [3] and in assay [2] was inactive.

As for `N#C[C@H]1[C@@H](c2ccc(C3=CCCCC3)cc2)[C@H](CO)N1C(=O)c1ccccn1`, the result in assay [1] and in assay [2] was inactive.

Consider `CC(C)N(C(=O)Nc1ccc2nsnc2c1)C(C)C`, for which the molecule was called inactive in assay [1], in assay [3] and in assay [2].

For the molecule `CCOC(=O)C(C)N1c2cccc3cccc(c23)S1(=O)=O` (stereo not given), the molecule was called inactive in assay [1], in assay [3] and in assay [2].

`O=C(CC1CS(=O)(=O)CC1CC(=O)Nc1ccc2c(c1)OCCO2)Nc1ccc2c(c1)OCCO2` (stereo not given): the molecule was classed as inactive in assay [1], in assay [3] and in assay [2].

With `Cc1noc(C)c1S(=O)(=O)Nc1ccc2c(c1)C(=O)N([C@H](C)CO)C[C@H](C)[C@H](CN(C)C(=O)Nc1ccc(F)cc1)OCCCC[C@@H](C)O2`, the result in assay [1], in assay [3] and in assay [2] was inactive.

Consider `COc1ccc(NC(=O)N(C)C[C@@H]2OCCCC[C@H](C)Oc3ccc(NC(=O)NC4CCCCC4)cc3C(=O)N([C@H](C)CO)C[C@@H]2C)cc1`, for which the result in assay [1], in assay [3] and in assay [2] was inactive.

In the case of `COc1ccc(N(CC(=O)NCc2cccs2)S(=O)(=O)c2ccc(C(C)=O)cc2)cc1`, the outcome in assay [1] and in assay [2] was inactive.

Take `COc1ccc(-c2nc(N)n(C(=O)c3cccs3)n2)cc1`: the result in assay [1], in assay [3] and in assay [2] was inactive.

Turning to `CC[C@H](CO)Oc1cc(NCc2ccc(Cl)c(Cl)c2)c2ncn(C(C)C)c2c1`, the molecule was classed as inactive in assay [3] and in assay [2].

Regarding `O=C(O)c1cccc(COc2ccc(CO)cc2Cl)c1`, in assay [3], the molecule was classed as inactive.

As to `CO[C@@H]1CN(C)C(=O)c2cc(NC(C)=O)ccc2OC[C@@H](C)N(Cc2ccc(F)cc2)C[C@@H]1C`, in assay [3], the call was inactive.

Regarding `COc1ccc(NC(=O)N(C)C[C@@H]2OCCCC[C@H](C)Oc3ccc(NC(=O)C4CCCCC4)cc3C(=O)N([C@H](C)CO)C[C@@H]2C)cc1`, the result in assay [3] and in assay [2] was inactive.

For `C[C@H](CO)N1C[C@H](C)[C@H](CN(C)C(=O)CN2CCOCC2)Oc2ncc(C#CCN(C)C)cc2C1=O`, the molecule was classed as inactive in assay [3] and in assay [2].

Turning to `Cn1nnnc1SCC(=O)N1CCN(C(=O)c2ccco2)CC1`, the molecule was classed as inactive in assay [3] and in assay [2].

Consider `O=C(Nc1ccc(N2CCOCC2)c(S(=O)(=O)Nc2ccccc2Cl)c1)c1ccc(F)cc1`, for which the molecule was classed as inactive in assay [3] and in assay [2].

As to `C[C@H](CO)N1C[C@H](C)[C@H](CN(C)C(=O)Nc2ccc(C(F)(F)F)cc2)OCCCC[C@H](C)Oc2ccc(NC(=O)CCC(F)(F)F)cc2C1=O`, the molecule was called inactive in assay [3] and in assay [2].

Take `C[C@H](CO)N1C[C@H](C)[C@H](CN(C)S(=O)(=O)c2ccc(C(F)(F)F)cc2)OCc2ccccc2-c2c(n(C)c3ccccc23)C1=O`: the outcome in assay [3] was inactive.

As for `O=c1cc(-c2c(F)c(F)c(F)c(F)c2F)oc2ccccc12`, the outcome in assay [3] and in assay [2] was inactive.

As for `C[C@H](CO)N1C[C@H](C)[C@H](CN(C)C(=O)Nc2cccc3ccccc23)OCCCC[C@H](C)Oc2ccc(NC(=O)C3CCCCC3)cc2C1=O`, the molecule was classed as inactive in assay [3] and in assay [2].

As for `C[C@H]1CCCCO[C@@H](CN(C)C(=O)Nc2ccc3c(c2)OCO3)[C@@H](C)CN([C@@H](C)CO)C(=O)c2cc(NC(=O)NC3CCCCC3)ccc2O1`, the molecule was classed as inactive in assay [3] and in assay [2].

For `C[C@H](CO)N1C[C@H](C)[C@@H](CN(C)C(=O)Nc2ccc3c(c2)OCO3)Oc2c(cccc2N(C)C)C1=O`, the result in assay [3] and in assay [2] was inactive.

Take `Cn1nnnc1Sc1ncnc2scc(-c3ccccc3C(F)(F)F)c12`: the molecule was classed as inactive in assay [3] and in assay [2].

With `NCC[C@H]1CC[C@H](NS(=O)(=O)Cc2ccccc2)[C@@H](CO)O1`, the outcome in assay [3] and in assay [2] was inactive.

Take `CCC(=O)N(C)C[C@H]1Oc2cc(C#CCC(C)C)ccc2S(=O)(=O)N([C@H](C)CO)C[C@@H]1C`: the call in assay [3] and in assay [2] was inactive.

As for `Cc1ccc(S(=O)(=O)N(C)C[C@H]2Oc3cc(Br)ccc3S(=O)(=O)N([C@H](C)CO)C[C@H]2C)cc1`, the call in assay [3] and in assay [2] was inactive.

On to `COc1ccc2[nH]c3c(c2c1)CCN1C(=O)N([C@@H](C)C(=O)NCc2ccc(C)cc2)C(=O)[C@]31C`, for which the molecule was called inactive in assay [3] and in assay [2].

As for `C[C@H](CO)N1C[C@H](C)[C@H](CN(C)C(=O)Nc2ccc(F)cc2)OCCCC[C@H](C)Oc2ccc(NC(=O)Nc3ccc(F)cc3)cc2C1=O`, the molecule was called inactive in assay [3] and in assay [2].

On to `O=C(Nc1ccc(-c2nc3cccnc3s2)cc1)C1CCCO1` (stereo not given), for which the call in assay [3] was inactive.

Regarding `Clc1ccc(-c2cc(-c3ccccn3)on2)c(Cl)c1`, the molecule was called inactive in assay [3].

`C[C@H]1CCCCO[C@@H](CN(C)C(=O)Nc2ccccc2)[C@@H](C)CN([C@@H](C)CO)C(=O)c2cc(NC(=O)NC3CCCCC3)ccc2O1`: the result in assay [3] and in assay [2] was inactive.

As to `C[C@H](CO)N1C[C@H](C)[C@H](CN(C)C(=O)Nc2ccccc2)OCCCC[C@H](C)Oc2ccc(NC(=O)Nc3ccccc3)cc2C1=O`, the molecule was classed as inactive in assay [3] and in assay [2].

On to `C[C@H](CO)N1C[C@H](C)[C@H](CN(C)C(=O)Nc2ccccc2)OCCCC[C@H](C)Oc2ccc(NC(=O)CCC(F)(F)F)cc2C1=O`, for which the outcome in assay [3] and in assay [2] was inactive.

For the molecule `CCOc1ccc(C(=O)Nc2nnc(SCC(=O)NCC3CCCO3)s2)cc1` (stereo not given), the result in assay [3] was inactive.

In the case of `Cc1cccc(-c2ccc([C@H]3[C@@H](CO)N4CCCCN(C(=O)c5cccnc5)C[C@@H]34)cc2)c1`, the result in assay [3] was inactive.

Take `C[C@@H]1CN([C@@H](C)CO)S(=O)(=O)c2ccc(C3=CCCC3)cc2O[C@H]1CN(C)C(=O)c1ccccc1`: the molecule was classed as inactive in assay [3] and in assay [2].

Consider `COc1ccc(-c2cn3cc(C)ccc3n2)cc1F`, for which the molecule was classed as inactive in assay [3].

Consider `COc1ccc2cc(C#N)c(Nc3cccc(F)c3)nc2c1`, for which, in assay [2], the result was inactive.

Regarding `COCC(=O)N[C@@H]1CC[C@@H](CC(=O)NCc2ccccc2OC)O[C@@H]1CO`, the call in assay [3] and in assay [2] was inactive.

For `Cc1ccc(-n2cc(CN(C)Cc3nccn3C)c(-c3cccc(C)c3)n2)cc1`, the result in assay [3] and in assay [2] was inactive.

As for `CCOc1ccc(-c2ccc(SCC)nn2)cc1`, the molecule was called inactive in assay [3].

With `Cc1ccc2nc(C(F)(F)F)c(C#N)c(N)c2c1`, in assay [2], the molecule was classed as inactive.

Regarding `COc1ccc(S(=O)(=O)N(C)C[C@@H]2OCCCC[C@H](C)Oc3ccc(NS(=O)(=O)c4ccc(Cl)cc4)cc3C(=O)N([C@@H](C)CO)C[C@@H]2C)cc1`, the molecule was classed as inactive in assay [3].

With `COc1ccc(-c2cc(-c3nnc(COC(=O)C4CC4)o3)c3ccccc3n2)cc1OC`, the result in assay [3] and in assay [2] was inactive.

As to `C[C@H](CO)N1C[C@H](C)[C@H](CN(C)C(=O)Nc2ccc3c(c2)OCO3)OCCCC[C@H](C)Oc2ccc(NC(=O)C3CCCCC3)cc2C1=O`, the molecule was classed as inactive in assay [3] and in assay [2].

For the molecule `CCCc1nc(SCC(=O)N2CCC(Cc3ccccc3)CC2)c2c(=O)n(C)c(=O)n(C)c2n1`, the call in assay [3] was inactive.

On to `COCCOc1cc(NCc2ccccc2)c2ncn(C(C)C)c2c1`, for which, in assay [3], the result was inactive.

On to `CC(=O)N1CCc2cc(S(=O)(=O)C(C)CC(=O)NCc3ccco3)ccc21` (stereo not given), for which the outcome in assay [3] and in assay [2] was inactive.

Turning to `C[C@H](CO)N1C[C@H](C)[C@H](CN(C)C(=O)Nc2ccccc2)OCCCC[C@H](C)Oc2ccc(NC(=O)C3CCCCC3)cc2C1=O`, the outcome in assay [3] and in assay [2] was inactive.
